Assay results reported in the supplement of paper PMC13380429.

Test system: Vero E6 infected with SARS-CoV-2
Assay: inhibition of SARS-CoV-2 cytopathic effect; higher = more antiviral protection, active = above 15
Conditions: 48 h

Measured: inhibition of SARS-CoV-2 cytopathic effect

Nc1nc(NC2CC2)cc(-c2cccc(Cl)c2Cl)n1
inactive: 1 nM 0.66% | 8.33 nM -1.17% | 100 nM -1.96% | 833.33 nM -0.45% | 10000 nM -1.5%

CS(=O)(=O)c1ccc(Cn2c3c(c4cc(F)cc(F)c42)CCCC3CC(=O)O)cc1 (stereo not given)
inactive: 1 nM 0.13% | 8.33 nM -0.29% | 100 nM -0.12% | 833.33 nM 1.36% | 10000 nM -1.55%

COc1cccc(-c2cc(=O)c3ccccc3o2)c1N
inactive: 1 nM 1.12% | 8.33 nM -3.81% | 100 nM -0.32% | 833.33 nM -3.58% | 10000 nM -5.22%

Fc1ccc2c(CCNCc3cccc(OCC(F)(F)C(F)F)c3)c[nH]c2c1 [idalopirdine]
inactive: 1 nM 2.26% | 8.33 nM 0.96% | 100 nM 0.82% | 833.33 nM -0.82% | 10000 nM -3.37%

O=C1NC(=O)/C(=C/c2ccc(-c3ccc(F)cc3O)o2)S1
inactive: 1 nM -0.52% | 8.33 nM -0.98% | 100 nM -0.46% | 833.33 nM -1.39% | 10000 nM -0.94%

CC(C)(C)c1cc(C(C)(C)C)c2c(c1)C(O)(C(F)(F)F)C(=O)O2 (racemic)
inactive: 1 nM 5.52% | 8.33 nM 2.66% | 100 nM 4.61% | 833.33 nM -0.2% | 10000 nM -1.15%

CC(C)(O)CNc1nc(Nc2ccnc(C(F)(F)F)c2)nc(-c2cccc(C(F)(F)F)n2)n1 [enasidenib]
inactive: 1 nM -2.39% | 8.33 nM -0.28% | 100 nM -1.11% | 833.33 nM -2.37% | 10000 nM -1.07%

CCCCCCN(CCCCCC)C(=O)Cc1c(-c2ccc(Cl)cc2)[nH]c2ccc(Cl)cc12
inactive: 1 nM 1.54% | 8.33 nM 2.57% | 100 nM -1.81% | 833.33 nM -0.56% | 10000 nM -0.57%

CC(C)CCNC(=O)[C@H](CC(C)C)NC(=O)[C@H]1O[C@@H]1C(=O)O [loxistatin-acid]
inactive: 1 nM -1.03% | 8.33 nM -1.05% | 100 nM -0.89% | 833.33 nM 0.62% | 10000 nM 2.74%

CCOc1ccn(-c2ccc(F)cc2)c(=O)c1C(=O)Nc1ccc(Oc2ccnc(N)c2Cl)c(F)c1
inactive: 1 nM 2.67% | 8.33 nM 1.32% | 100 nM -5.33% | 833.33 nM 2.11% | 10000 nM -3.09%

CNCC[C@@H](Oc1ccccc1C)c1ccccc1 [atomoxetine]
inactive: 1 nM 1.13% | 8.33 nM 1.43% | 100 nM 3.37% | 833.33 nM 2.34% | 10000 nM -2.83%

COc1c(Nc2ccc(S(C)(=O)=O)nc2C)ncnc1OC1CCN(C(=O)OC(C)C)CC1
inactive: 1 nM -1.98% | 8.33 nM 0.8% | 100 nM 0.06% | 833.33 nM -1.17% | 10000 nM -1.76%

CC(=O)OCC(=O)[C@@]1(O)CC[C@H]2[C@@H]3CCC4=CC(=O)CC[C@]4(C)[C@H]3[C@@H](O)C[C@@]21C [hydrocortisone-acetate]
inactive: 1 nM -3.27% | 8.33 nM -0.84% | 100 nM 0.23% | 833.33 nM -1.92% | 10000 nM -0.4%

CC(=O)OCC(=O)[C@@]12OC(C)(C)O[C@@H]1C[C@H]1[C@@H]3C[C@H](F)C4=CC(=O)C=C[C@]4(C)[C@@]3(F)[C@@H](O)C[C@@]12C [fluocinonide]
inactive: 1 nM 0.75% | 8.33 nM -0.105% | 100 nM 0.48% | 833.33 nM 0.035% | 10000 nM -1.54%

C/C(=C\CNc1ncnc2[nH]cnc12)CO [zeatin]
inactive: 1 nM -3.72% | 8.33 nM -2.49% | 100 nM -0.97% | 833.33 nM 0.86% | 10000 nM -1.15%

COc1ccc(Cl)cc1NC(=O)Nc1cc(C)nc2ccccc12
inactive: 1 nM 1.48% | 8.33 nM -2.11% | 100 nM -0.41% | 833.33 nM 1.18% | 10000 nM -17.7%

CC(=O)Nc1cccc(Nc2ncnc(N3CCC(OCc4ccc(OC(F)(F)F)cc4)CC3)n2)c1C
inactive: 1 nM 0.94% | 8.33 nM -3.45% | 100 nM -5.16% | 833.33 nM -2.26% | 10000 nM 1.6%

O=C1C(=Cc2cccnc2)C(=O)c2ccccc21
inactive: 1 nM 1.43% | 8.33 nM 1% | 100 nM 3.58% | 833.33 nM 5.97% | 10000 nM 5.97%

CC(C)N(CCCNC(=O)Nc1ccc(C(C)(C)C)cc1)C[C@H]1O[C@@H](n2ccc3c(N)ncnc32)[C@H](O)[C@@H]1O
inactive: 1 nM 4.48% | 8.33 nM 2.04% | 100 nM 4.36% | 833.33 nM -0.49% | 10000 nM 0.43%

c1ccc2cc(C3=NCCN3)ncc2c1
inactive: 1 nM 1.6% | 8.33 nM 1.22% | 100 nM 2.06% | 833.33 nM -0.28% | 10000 nM 1.35%
